Tests used:
Assay in all cases: PBM binding z-score (relative to random genomic background probes); higher = stronger binding; sequences stand for … in GC…GCGATTGACAGCGTAGAATGAAGG
[1] = test system: FXR:RXRa (NR concentration 270 nM, RXRa partner concentration 90 nM)
In short: (§1)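 Custom Agilent 4×180K protein-binding microarrays carried double-stranded probes. Their 34-nt variable regions held direct-repeat seeds, single-nucleotide variants, half-site ablations and random human genomic background sequences. Arrays were incubated 1 h with ligand-free nuclear receptor dimers in PBS pH 7.4, 2% milk, 0.02% Triton X-100, 1 mM DTT, 0.2 mg/mL BSA and 0.4 mg/ml salmon testes DNA. Antibodies against each partner (one per run) detected binding, and scanned fluorescence was regression-normalized. Binding z-scores use random background probes as reference.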

[2] = test system: LXRa:RXRa (NR concentration 270 nM, RXRa partner concentration 90 nM)
In short: as §1

[3] = test system: LXRa homodimer (NR concentration 270 nM)
In short: as §1

[4] = test system: LXRb:RXRa (NR concentration 270 nM, RXRa partner concentration 90 nM)
In short: as §1

[5] = test system: LXRb homodimer (NR concentration 270 nM)
In short: as §1

[6] = test system: PPARa:RXRa (NR concentration 270 nM, RXRa partner concentration 90 nM)
In short: as §1

[7] = test system: PPARg:RXRa (NR concentration 180 nM, RXRa partner concentration 90 nM)
In short: as §1

[8] = test system: PPARg:RXRa 270nM:90nM, anti-RXR (NR concentration 270 nM, RXRa partner concentration 90 nM)
In short: as §1

[9] = test system: PPARg:RXRa 30nM:10nM, anti-RXR (NR concentration 30 nM, RXRa partner concentration 10 nM)
In short: as §1

[10] = test system: PPARg:RXRa 90nM:30nM, anti-RXR (NR concentration 90 nM, RXRa partner concentration 30 nM)
In short: as §1

Row | Sequence | PBM binding z-score [1] | PBM binding z-score [2] | PBM binding z-score [3] | PBM binding z-score [4] | PBM binding z-score [5] | PBM binding z-score [6] | PBM binding z-score [7] | PBM binding z-score [8] | PBM binding z-score [9] | PBM binding z-score [10]
1 | ATCTCTCGGTAAAAGTTCAGTGAATCCCGAGGAT | 0.576 | 1.16 | 1.29 | 1.07 | 1.12 | 2.92 | 3.81 | 5.71 | 3.76 | 6.34
2 | CGTCAGAGTTCAAGGTAACGTAACAGAAAGCAGC | 5.49 | 5.11 | 1.85 | 3.2 | 0.38 | 4.54 | 2.92 | 3.58 | 0.864 | 2.39
3 | CCTCGGCGGACAGAAGGTCAGAGCTGTCCGCTTT | 1.18 | 1.29 | -0.126 | 0.771 | -1.09 | 1.64 | -0.606 | 0.898 | -0.662 | -0.0722
4 | TCTTGTAGATCAATCGAGGTTAAGAAAGTGCGCT | 1.32 | 3.01 | 0.075 | 1.49 | 0.176 | 1.73 | -0.311 | 1.51 | 2.7 | 2.4
5 | AATACAGGGTCATCGGAGGCCAGAGTACGCACAG | 7.32 | 6.52 | 2.37 | 4.98 | 1.28 | 6.1 | 6.72 | 6.12 | 2.64 | 4.8
6 | CCTATTAGTTGACCATAAGGGCAACCGTAGCTCG | 0.644 | 0.364 | 0.502 | 0.478 | 0.7 | 0.679 | 0.376 | 0.487 | 0.0256 | 0.357
7 | TCTTGTAGATCAAAAGTTAAGAAAGCCGAAGCCT | 0.493 | 0.329 | -0.368 | 0.277 | -0.137 | 1.31 | 1.83 | 4.32 | 3.84 | 4.55
8 | CCGACTGGGGCAAATGTTACCATACTCAGTACGA | 0.0667 | -0.122 | 0.0319 | 0.411 | -0.698 | 2.25 | 4.31 | 5.16 | 3.62 | 5.18
9 | ATCGAAAGGTGGTGAGGTGAGTATACAGAAAGGC | 0.483 | 0.31 | 0.284 | 0.389 | 0.161 | 0.744 | 0.668 | 0.261 | 0.347 | 0.438
10 | TCTGCTAGGTCAACGAAGGTCAGCTAATCTGCTA | 4.67 | 5.5 | 2.58 | 3.81 | 0.162 | 4.32 | 3.83 | 4.05 | 2.3 | 3.7
11 | GCAGACAGGTGAAACGCAGGTAACTCAGGGTGGC | -0.388 | 0.00311 | -0.515 | -0.48 | -1 | 0.864 | 0.383 | -0.117 | -0.52 | -0.467
12 | GCTGCTAGGTCAGGTTGGTCAGCTTACGGGTACG | 1.11 | 0.781 | -0.122 | 0.397 | -0.0807 | 1.07 | 0.483 | 0.904 | -0.57 | 0.294
13 | GGAACGAGGGCATTCGAGGTGATAGCATGGCGAT | 1.32 | 3.38 | -0.432 | 0.556 | -0.578 | 2 | 1.28 | 0.75 | 0.0745 | 0.494
14 | CAAACTAGGTCAGAGGTCAAAGTCGAGCCAACCA | 7.41 | 6.65 | 5.53 | 6.17 | 2.6 | 7.53 | 13.4 | 11.1 | 11.7 | 12.8
15 | TCTTGTAGATCAACAGGAGGTTAAGAAGGATCGA | 0.614 | 0.955 | 0.0858 | 0.854 | -0.55 | 1.34 | 0.000249 | 1.23 | 2.58 | 1.73
16 | GCATATAGGTAATACAAGTTGAAAGTCCGATTGT | 0.281 | 0.793 | -0.112 | 0.0778 | -0.33 | 1 | 1.05 | 0.484 | -0.0817 | 0.166
17 | TCATATAGGTCAACAGGTGAAAGTCCGTAAGTTA | 6.45 | 5.39 | 1.85 | 4.2 | 1.2 | 5.91 | 8.36 | 7.51 | 5.85 | 7.17
18 | ATCTCTAGGTAAACAAGTTCAGTGAATGCCGAAC | 0.431 | 1.06 | 1.16 | 0.55 | 0.583 | 1.04 | 0.677 | 0.774 | 0.448 | 0.709
19 | ATATGTAGGTTACATCCGGGTCAATCAGGCTATG | 2.56 | 4.37 | 1.05 | 2.91 | 0.748 | 4.39 | 5.98 | 5.29 | 2.62 | 4.47
20 | TCTGCTAGGTCAACCATGGTCAGCTAATCTGCTA | 4.32 | 3.21 | -0.0391 | 2.21 | 0.102 | 3.52 | 2.98 | 3.44 | 2.15 | 2.95
21 | ATACCAAGGTGATCGTGAGGTCGTGGATACTAAC | 1.71 | 1.27 | 0.515 | 1.39 | -0.127 | 2.17 | 0.846 | 0.784 | -0.103 | 0.493
22 | CAAACTAGATCAAGAGGTCAAAGTCCGCTTCCCG | 4.72 | 5.55 | 6.71 | 5.21 | 1.87 | 5.77 | 4.08 | 4.85 | 2.67 | 4.71
23 | TCTATTAGTTGATTTGGGCAACCGAAACAGCGGA | 0.267 | 0.602 | 0.223 | 0.863 | 1.2 | 0.657 | -0.145 | 1.83 | 3.74 | 3.01

— the supplement of paper PMC6555819
